Data: PubChem BioAssay (Tox21)
Records with an inconclusive call do not appear. Calls of active or inactive are those of the source. Unless noted, the call rests on the fitted dose curve.

How the values were obtained:
[1] = target: Gonadotropin-releasing hormone receptor (Homo sapiens) (UniProt P30968); assay: Human gonadotropin-releasing hormone receptor (GnRHR) small molecule agonists, calcium flux assay in GnRHR-HEK293 cells (AID 1920063); further: nearly all actives have a fitted effect of over 35% in size
Summary of the method: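 Compounds dissolved in DMSO are pin-transferred onto dye-loaded GnRHR-HEK293 cells, which were seeded 18 h before at 37 C/5% CO2. Calcium signal is read as fluorescence intensity at 1 s intervals for 3 min.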

[2] = target: KiSS-1 receptor (Homo sapiens) (UniProt Q969F8); assay: Human kisspeptin (KISS1R) small molecule agonists, calcium flux assay in KISS1R-HEK293 cells (AID 1920064; active means well fitted activation curve with a large enough effect in the repeat runs)
Summary of the method: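 Cell line: HEK293, stable human KISS1R. Dye loading 1 h at 37 C after 18 h culture. Read: kinetic fluorescence, 480/540 nm, 3 min at 1 s intervals.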

[3] = G protein-coupled receptor (GPCR) small molecule agonists, calcium flux assay: HEK293 wild type cell line counter screen (AID 1920065)
Summary of the method: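 Tox21 10K compounds, 15 concentrations each in triplicate, pin-transferred in DMSO onto dye-loaded cells; kinetic read at 480/540 nm for 3 min, 1 s intervals.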

[4] = p53 small molecule agonists, cell-based qHTS assay with human liver microsomes (AID 1963577)
Summary of the method: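 p53RE-bla cells, 4,000/well, compound added after 5 h, with human liver microsomes 0.5 mg/mL and NADPH 0.5 mg/mL final; 16 h at 37 C, then LiveBLAzer 2 h RT, fluorescence.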

[5] = p53 small molecule agonists, cell-based qHTS assay with rat liver microsomes (AID 1963578)
Summary of the method: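 p53RE-bla cells, 4,000/well, pre-incubated 5 h, then given compounds plus rat liver microsomes (0.5 mg/mL final) and NADPH (0.5 mg/mL final). Incubation 16 h at 37 C; beta-lactamase reporter read by LiveBLAzer fluorescence after 2 h at room temperature.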

[6] = p53 small molecule agonists, cell-based qHTS assay with human liver microsomes: qHTS cell viability counter screen (AID 1963579); further: nearly all actives have a fitted effect of over 45% in size
Summary of the method: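 p53RE-bla cells, 4,000/well, dosed 5 hours after plating, with human liver microsomes (0.5 mg/mL final) plus NADPH (0.5 mg/mL final), 16 hours at 37 C. Viability read as CellTiter-Glo luminescence after 30 min at room temperature.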

[7] = p53 small molecule agonists, cell-based qHTS assay with rat liver microsomes: qHTS cell viability counter screen (AID 1963580); further: nearly all actives have a fitted effect of over 45% in size
Summary of the method: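 Counter screen for cytotoxicity under metabolic activation: rat liver microsomes and NADPH, 0.5 mg/mL final each, added with compounds to p53RE-bla HCT-116 cells; 16 h at 37 C, then ATP luminescence read.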

[8] = p53 small molecule agonists, cell-based qHTS assay (AID 1963582; active means well fitted activation curve with a large enough effect in the signal ratio in the repeat runs, not every such curve was filed as active; the % refers to the signal ratio)
Summary of the method: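 16 h compound exposure (37 C) of p53 response element–bla cells, preceded by 5 h recovery at 37 C/5% CO2; read-out via LiveBLAzer B/G FRET substrate, 2 h RT, fluorescence intensity.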

[9] = target: 5-hydroxytryptamine receptor 2A (Homo sapiens) (UniProt P28223); assay: 5-hydroxytryptamine receptor 2A (HTR2A) small molecule antagonists, cell-based qHTS assay (AID 1963586); further: nearly all actives have a fitted effect of over 45% in size
Summary of the method: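 CHO cells stably expressing human HTR2A were plated for 18 h at 37 C, then loaded with calcium dye for 1 h. Compounds were preincubated 5 min at room temperature before DOI (4 nM solution) was added. Kinetic fluorescence was read for 3 min.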

[10] = target: 5-hydroxytryptamine receptor 2A (Homo sapiens) (UniProt P28223); assay: 5-hydroxytryptamine receptor 2A (HTR2A) small molecule agonists, cell-based qHTS assay (AID 1963587); further: nearly all actives have a fitted effect of over 30% in size
Summary of the method: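 HTR2A-CHO cells, plated 18 h at 37 C/5% CO2, dye-loaded 1 h at 37 C; compounds in DMSO added by pin tool (agonist mode). Intracellular calcium flux read as kinetic fluorescence on FDSS over 2 min at 1 s intervals.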

[11] = target: Muscarinic acetylcholine receptor M1 (Homo sapiens) (UniProt P11229); assay: Cholinergic receptor muscarinic 1 (CHRM1) small molecule antagonists, cell-based qHTS assay (AID 1963588); further: nearly all actives have a fitted effect of over 40% in size
Summary of the method: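 Compounds were tested at 15 concentrations in three independent runs. Dye-loaded CHRM1-CHO cells were exposed 5 min at room temperature before stimulation by acetylcholine added at 50nM. Intracellular calcium was read kinetically on FDSS for 3 min.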

[12] = target: Muscarinic acetylcholine receptor M1 (Homo sapiens) (UniProt P11229); assay: Cholinergic receptor muscarinic 1 (CHRM1) small molecule agonists, cell-based qHTS assay (AID 1963589); further: nearly all actives have a fitted effect of over 35% in size
Summary of the method: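 Homogeneous fluorescence calcium flux, agonist mode. Human M1-expressing CHO cells; compound dosed at 15 concentrations, three independent runs; signal sampled every 1 sec.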

[13] = cAMP Responsive Elements (CRE) small molecule agonists, cell-based qHTS assay (AID 1963590)
Summary of the method: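 HEK 293T cells stably bearing CRE-bla were plated at 2,000 cells per well and rested 18 h. Compounds, positive controls or DMSO were added for 3 h at 37 C. LiveBLAzer B/G substrate was then loaded for 2 h at room temperature.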

[14] = cAMP Responsive Elements (CRE) small molecule antagonists, cell-based qHTS assay (AID 1963591; active means well fitted inhibition curve with a large enough effect in the signal ratio in the repeat runs, not every such curve was filed as active; the % refers to the signal ratio)
Summary of the method: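 First, CRE-bla HEK293T cells settled 18 h at 37 C. Next, compound and 0.25 uM final NKH477 were applied for 3 h. Last, LiveBLAzer B/G substrate was loaded for 2 h at room temperature.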

[15] = target: Beta-2 adrenergic receptor (Homo sapiens) (UniProt P07550); assay: Adrenergic beta2 receptor (ADRB2) small molecule antagonists, cell-based qHTS assay (AID 1963592); further: series mostly up to about 92 µM; nearly all actives have a fitted effect of over 50% in size
Summary of the method: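 Assay format: CHO-ADRB2 cells, 18-20hr seeding at 37C/5% CO2, then compound plus 1nM isoproterenol agonist mix for 0.5hr RT. Homogeneous time-resolved fluorescence cAMP detection after 1hr, expressed as 665/615 nm ratio.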

[16] = target: D(2) dopamine receptor (Homo sapiens) (UniProt P14416); assay: Dopamine D2 receptor (DRD2) small molecule agonists, cell-based qHTS assay (AID 1963594); further: nearly all actives have a fitted effect of over 35% in size
Summary of the method: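 HEK293 cells stably expressing DRD2 were cultured 24 h at 37 C, then given Ro20-1724 (0.1 mM final) and compounds for 10 min at room temperature. NKH477 (200nM) was then added for 30 min. cAMP was read by HTRF.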

[17] = target: D(2) dopamine receptor (Homo sapiens) (UniProt P14416); assay: Dopamine D2 receptor (DRD2) small molecule antagonists, cell-based qHTS assay (AID 1963595; active means well fitted inhibition curve with a large enough effect in the signal ratio in the repeat runs, with a control signal flat; the % refers to the signal ratio)
Summary of the method: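 Antagonism was scored as restored cAMP in HEK293-DRD2 cells. These cells were stimulated with 200 nM NKH477 and 12 nM quinpirole for 30 min at room temperature, in the presence of 0.1 mM Ro20-1724.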

[18] = Nuclear factor erythroid 2-related factor 2/antioxidant responsive element (Nrf2/ARE) small molecule agonists: luciferase reporter gene qHTS assay in human keratinocytes (AID 1919969); further: nearly all actives have a fitted effect of over 35% in size
[19] = p53 small molecule agonists, cell-based qHTS assay: qHTS cell viability counter screen (AID 1963581); further: nearly all actives have a fitted effect of over 45% in size
Summary of the method: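 ATP content measured by luminescence in HCT-116 p53RE-bla cells treated 16 h at 37 C, same wells as the reporter screen.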

[20] = target: Beta-2 adrenergic receptor (Homo sapiens) (UniProt P07550); assay: Adrenergic beta2 receptor (ADRB2) small molecule agonists, cell-based qHTS assay (AID 1963593);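 further: CHO cells stably overexpressing human ADRB2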
Summary of the method: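 CHO cells stably over-expressing ADRB2 were plated overnight at 37C, then dosed with compounds plus a stimulation mix containing 100uM IBMX and 25uM Ro-20-1724 for 0.5hr at room temperature. cAMP was measured by HTRF competition, 1hr.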

Measured: Potency

Gonadotropin-releasing hormone receptor (Homo sapiens), sequence (P30968 whole entry, looked up): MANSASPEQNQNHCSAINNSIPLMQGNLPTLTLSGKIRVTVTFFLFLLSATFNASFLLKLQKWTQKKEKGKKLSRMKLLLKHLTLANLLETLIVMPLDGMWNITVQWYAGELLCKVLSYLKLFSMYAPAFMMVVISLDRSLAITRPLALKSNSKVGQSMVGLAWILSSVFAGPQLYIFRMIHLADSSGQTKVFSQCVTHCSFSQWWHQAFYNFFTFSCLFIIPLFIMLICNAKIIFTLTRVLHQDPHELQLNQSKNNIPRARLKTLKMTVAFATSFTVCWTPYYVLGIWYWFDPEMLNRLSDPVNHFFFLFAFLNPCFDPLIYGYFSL
D(2) dopamine receptor (Homo sapiens), sequence (P14416 whole entry, looked up): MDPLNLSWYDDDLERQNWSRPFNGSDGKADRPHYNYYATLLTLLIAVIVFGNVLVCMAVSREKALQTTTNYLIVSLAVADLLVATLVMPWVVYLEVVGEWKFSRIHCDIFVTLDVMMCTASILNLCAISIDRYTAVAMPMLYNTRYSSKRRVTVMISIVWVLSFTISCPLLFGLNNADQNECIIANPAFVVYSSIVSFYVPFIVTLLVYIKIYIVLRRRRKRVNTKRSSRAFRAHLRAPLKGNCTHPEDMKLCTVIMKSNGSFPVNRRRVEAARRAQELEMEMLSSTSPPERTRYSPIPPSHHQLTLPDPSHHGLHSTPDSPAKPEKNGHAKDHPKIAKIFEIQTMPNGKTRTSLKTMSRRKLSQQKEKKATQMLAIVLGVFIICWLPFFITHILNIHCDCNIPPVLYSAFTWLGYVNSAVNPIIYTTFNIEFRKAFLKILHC
Beta-2 adrenergic receptor (Homo sapiens), sequence (P07550 whole entry, looked up): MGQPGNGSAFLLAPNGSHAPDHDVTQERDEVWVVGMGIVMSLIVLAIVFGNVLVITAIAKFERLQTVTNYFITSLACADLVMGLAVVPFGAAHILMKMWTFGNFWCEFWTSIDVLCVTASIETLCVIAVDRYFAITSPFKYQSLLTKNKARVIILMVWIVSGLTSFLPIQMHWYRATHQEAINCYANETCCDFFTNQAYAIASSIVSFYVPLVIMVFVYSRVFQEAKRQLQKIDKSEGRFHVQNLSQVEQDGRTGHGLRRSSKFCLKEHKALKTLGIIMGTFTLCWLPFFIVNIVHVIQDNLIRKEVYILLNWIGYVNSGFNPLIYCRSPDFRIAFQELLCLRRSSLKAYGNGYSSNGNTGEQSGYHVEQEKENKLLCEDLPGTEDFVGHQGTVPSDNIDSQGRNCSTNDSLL
Muscarinic acetylcholine receptor M1 (Homo sapiens), sequence (P11229 whole entry, looked up): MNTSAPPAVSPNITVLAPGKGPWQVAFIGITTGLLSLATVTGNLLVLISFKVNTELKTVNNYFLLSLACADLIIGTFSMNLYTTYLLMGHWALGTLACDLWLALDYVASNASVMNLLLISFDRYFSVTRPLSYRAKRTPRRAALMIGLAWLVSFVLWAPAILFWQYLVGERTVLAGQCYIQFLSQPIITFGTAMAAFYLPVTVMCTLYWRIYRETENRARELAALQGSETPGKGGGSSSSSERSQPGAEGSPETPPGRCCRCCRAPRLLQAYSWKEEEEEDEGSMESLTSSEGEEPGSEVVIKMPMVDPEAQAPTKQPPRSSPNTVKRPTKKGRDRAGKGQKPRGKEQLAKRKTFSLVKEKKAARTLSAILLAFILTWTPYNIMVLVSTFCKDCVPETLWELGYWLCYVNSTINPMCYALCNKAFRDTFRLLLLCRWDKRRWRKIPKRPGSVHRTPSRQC
5-hydroxytryptamine receptor 2A (Homo sapiens), sequence (P28223 whole entry, looked up): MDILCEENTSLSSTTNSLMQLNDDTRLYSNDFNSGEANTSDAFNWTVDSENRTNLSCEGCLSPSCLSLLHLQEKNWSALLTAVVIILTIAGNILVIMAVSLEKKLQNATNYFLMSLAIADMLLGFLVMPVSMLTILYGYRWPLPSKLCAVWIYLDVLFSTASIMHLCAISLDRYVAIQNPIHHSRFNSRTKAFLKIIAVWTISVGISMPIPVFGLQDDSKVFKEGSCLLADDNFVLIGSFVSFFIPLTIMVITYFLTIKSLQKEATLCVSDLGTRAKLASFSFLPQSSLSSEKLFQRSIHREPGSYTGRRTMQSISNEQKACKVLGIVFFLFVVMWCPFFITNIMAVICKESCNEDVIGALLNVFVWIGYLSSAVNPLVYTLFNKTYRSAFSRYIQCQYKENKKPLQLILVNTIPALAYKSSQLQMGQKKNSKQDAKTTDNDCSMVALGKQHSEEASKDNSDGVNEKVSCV
KiSS-1 receptor (Homo sapiens), sequence (Q969F8 whole entry, looked up): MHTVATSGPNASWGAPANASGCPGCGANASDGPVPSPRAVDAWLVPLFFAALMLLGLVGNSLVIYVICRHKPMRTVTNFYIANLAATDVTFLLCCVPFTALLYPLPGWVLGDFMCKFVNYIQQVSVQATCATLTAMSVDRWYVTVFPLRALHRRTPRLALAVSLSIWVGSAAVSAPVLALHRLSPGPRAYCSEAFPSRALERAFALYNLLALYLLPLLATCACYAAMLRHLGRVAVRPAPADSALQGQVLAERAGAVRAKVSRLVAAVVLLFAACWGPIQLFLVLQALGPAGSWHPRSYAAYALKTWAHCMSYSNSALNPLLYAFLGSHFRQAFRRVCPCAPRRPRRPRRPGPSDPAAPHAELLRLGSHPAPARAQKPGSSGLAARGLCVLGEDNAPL

CC(=O)c1cnccn1
not listed: [18] | [19] | [20]
inactive: all other assays above

O=[N+]([O-])c1ccc(CO)cc1
not listed: [2] | [6] | [15]
inactive: all other assays above

C(=C/c1ccccc1)/c1ccccc1
not listed: [9] | [15] | [18]
inactive: all other assays above

COC(=O)CCCCC(CCSS/C(CCO)=C(\C)N(C=O)Cc1cnc(C)nc1N)SC(C)=O (stereo not drawn)
not listed: [3] | [9] | [19]
inactive: all other assays above

COc1cc2c(N3CCN(C(=O)Nc4ccc(OC(C)C)cc4)CC3)ncnc2cc1OCCCN1CCCCC1
not listed: [3] | [6] | [7] | [13] | [17] | [20]
inactive: all other assays above

O=C(c1ccc(F)cc1)C1CCN(CCn2c(=O)[nH]c3ccccc3c2=O)CC1
not listed: [1] | [9] | [13] | [14]
inactive: all other assays above

OCC(O)[C@@H](O)[C@H](O)[C@H](O)CO[C@H]1O[C@H](CO)[C@@H](O)[C@H](O)[C@H]1O (stereo partly drawn)
not listed: [1] | [2] | [3] | [8] | [20]
inactive: all other assays above
